# From PubChem BioAssay
# Calls of active or inactive are those of the source.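 Rule for the calls, unless noted: active = NADPH fluorescence slope more negative than the mean of all samples by about 3 SD, 99.7% confidence; inactive = the rest.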
# Biological target: Voltage-gated potassium channel subunit beta-2 (Rattus norvegicus) (UniProt P62483)
# Assay: KvBeta enzyme negative modulators, primary screen, biochemical, NADPH fluorescence (AID 622;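 active = fluorescence slope higher than the sample average by over 3 SD, cut at about -0.22 in these data, passing the limit was not always enough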;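 note: slope of raw intensity against log time taken from 70 to 1610 s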)
# Settings: recombinant KvBeta, 4-cyanobenzaldehyde reduction, at 10 µM, hits give high values
# Sequence of Voltage-gated potassium channel subunit beta-2 (Rattus norvegicus) (P62483 whole entry, looked up): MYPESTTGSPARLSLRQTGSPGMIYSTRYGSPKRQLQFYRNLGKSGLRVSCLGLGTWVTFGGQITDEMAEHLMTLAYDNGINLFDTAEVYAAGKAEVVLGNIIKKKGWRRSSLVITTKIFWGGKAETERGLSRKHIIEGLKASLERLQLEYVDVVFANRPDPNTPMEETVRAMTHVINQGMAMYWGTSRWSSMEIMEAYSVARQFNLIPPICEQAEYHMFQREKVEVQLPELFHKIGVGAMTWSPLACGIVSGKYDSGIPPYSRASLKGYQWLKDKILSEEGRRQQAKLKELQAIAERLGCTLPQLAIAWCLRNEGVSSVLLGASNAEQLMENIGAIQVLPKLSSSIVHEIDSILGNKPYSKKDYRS
row,Compound,fluorescence slope
1,Cc1ccc2c(c1)CCCN2C(=O)Nc1ccc2c(c1)OCO2,-0.592 (inactive)
2,CCc1c(C(=O)N2CCOCC2)csc1C,-0.409 (inactive)
3,Cc1c(-n2c(CN3C(=O)c4ccccc4C3=O)nc3ccccc3c2=O)c(=O)n(-c2ccccc2)n1C,-0.619 (inactive)
4,Cn1c(=O)[nH]c(=O)c2c1ncn2CCN1CCOCC1,-0.512 (inactive)
5,CC1C(=O)C(C)C(c2cccs2)NC1c1cccs1 (stereo unspecified),-0.501 (inactive)
6,CCOC(=O)c1ccc(NS(=O)(=O)c2ccc3c(c2)CCCN3C(C)=O)cc1,-0.543 (inactive)
7,O=C(Nc1sc2c(c1C(=O)NCc1ccco1)CCCC2)c1ccc2c(c1)OCO2,-0.517 (inactive)

# Biological target: Voltage-gated potassium channel subunit beta-2 (Rattus norvegicus) (UniProt P62483)
# Assay: KvBeta positive modulators, primary screen, biochemical, NADPH fluorescence (AID 623);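 note: fluorescence intensity change per second fitted from 20 to 320 s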
# Settings: Recombinant KvBeta, NADPH fluorescence decrease slope, 10 min; at 10 µM; hits give low values
row,Compound,NADPH fluorescence slope
1,CC(=O)Nc1cccc(OCC(O)Cn2cnc3ccccc32)c1 (stereo unspecified),1.3e-05 (inactive)
2,Cc1ccc(N2CCN(CCc3nc4cc(NS(C)(=O)=O)ccc4n3C)CC2)cc1,-3.7e-05 (inactive)
3,COc1cc2c(cc1OC)C(c1cccnc1)CC(=O)N2 (stereo unspecified),-2.9e-05 (inactive)
4,COc1ccc(S(=O)(=O)N2CCCC(C(=O)N3CCCCCC3)C2)cc1 (stereo unspecified),-5e-05 (inactive)
5,COCCCNC(=O)CSc1ccc(Cl)cc1,-5e-05 (inactive)
6,CCOc1cc(C(=O)N(C)Cc2cc3ccccc3[nH]c2=O)cc(OCC)c1OCC,-5e-05 (inactive)
7,CCOC(=O)CN1CC23C=CC(O2)C(C(=O)NC2CCCC2)C3C1=O (stereo unspecified),-2.3e-05 (inactive)
8,O=C(CN1C(=O)c2ccccc2C1=O)Nc1ccccc1C(=O)N1CCCC1,-2.3e-05 (inactive)
9,CCOC(=O)CSC1=C(C#N)C(c2ccc(C)o2)CC(=O)N1 (stereo unspecified),-2e-05 (inactive)
